DENV2 CPE rescue = inhibitors of DENV2 cytopathic effect, primary screen, cell-based, plate reader, single concentration; DENV2-infected cells, cytopathic effect rescue; CPE inhibition, % at 9.99 µM; actives 1.7% (n = 350,000); AID 651640, 2012; in the data active = CPE inhibition above about 20%, passing the limit was not always enough; tested in BHK-21 cells;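 note: 0% = median of neutral control wells and 100% = median of positive control wells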
SIRT5 block = SIRT5 desuccinylase inhibitors, primary screen, biochemical, fluorescence imaging, single point, set 5; NAD-dependent protein deacylase sirtuin-5, mitochondrial (Homo sapiens), Q9NXA8; Purified SirT5, succinyl-peptide AMC, trypsin-coupled fluorescence; actives 1.1% (n = 330,000); inhibition, % at 15 µM; in the data active = inhibition above about 15%
Target sequence (Q9NXA8 whole entry, looked up): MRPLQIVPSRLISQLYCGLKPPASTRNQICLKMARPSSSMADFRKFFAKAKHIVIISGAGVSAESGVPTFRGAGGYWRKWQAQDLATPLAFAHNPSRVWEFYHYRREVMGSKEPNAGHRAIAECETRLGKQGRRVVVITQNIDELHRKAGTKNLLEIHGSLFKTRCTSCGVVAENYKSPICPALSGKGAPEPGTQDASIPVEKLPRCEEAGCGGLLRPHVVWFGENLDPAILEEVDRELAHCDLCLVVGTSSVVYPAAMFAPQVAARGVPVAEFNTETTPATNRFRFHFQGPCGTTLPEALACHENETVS
PDI inh = inhibitors of human PDI, primary screen, biochemical, turbidity, single point, plate reader | inhibition, % at 10 µM | PDI insulin aggregation turbidity, A650, 90 min | Protein disulfide-isomerase (Homo sapiens), P07237 | actives 0.052% (n = 350,000);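 active = mean inhibition across replicates of 30% or more, whatever share of single replicates reach that level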
ERp5 block = inhibitors of ERp5-driven insulin aggregation, primary screen, biochemical, turbidity, absorbance 650 nm, single point; Protein disulfide-isomerase A6 (Homo sapiens), Q15084; 90 min; inhibition, % at 9.99 µM; actives 0.05% (n = 350,000); AID 651711, 2012;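 active = mean replicate inhibition above about 25%, with every replicate also reaching it, limit read from the data, passing the limit was not always enough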
Rtt109 HAT inh = inhibitors of C. albicans Rtt109/Vps75 HAT, primary screen, biochemical, ThioGlo CoA-SH fluorescence, plate reader. purified Rtt109/Vps75, 4 h. inhibition, % at 34.9 µM. actives 0.16% (n = 330,000). Histone acetyltransferase RTT109 (Candida albicans (strain SC5314 / ATCC MYA-2876)), …;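 active = inhibition of at least 50% in every replicate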
Target sequence (Q5AAJ8 whole entry, looked up): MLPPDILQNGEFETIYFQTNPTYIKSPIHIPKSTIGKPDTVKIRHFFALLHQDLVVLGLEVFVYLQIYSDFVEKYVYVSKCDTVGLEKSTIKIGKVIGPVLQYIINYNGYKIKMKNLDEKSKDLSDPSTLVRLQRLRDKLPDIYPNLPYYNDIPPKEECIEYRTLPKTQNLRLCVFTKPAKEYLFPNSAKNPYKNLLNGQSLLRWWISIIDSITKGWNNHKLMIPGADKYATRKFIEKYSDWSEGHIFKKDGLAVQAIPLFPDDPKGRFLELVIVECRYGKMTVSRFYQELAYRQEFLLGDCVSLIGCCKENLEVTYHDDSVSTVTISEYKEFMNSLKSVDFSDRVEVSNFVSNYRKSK
Numbers without * were called inactive; ! = not confirmed by another sample. The list is not random: actives were taken first. Their share in the collection is about 2.3%.

What do the screens show for `COC(=O)C[C@H]1CC[C@@H]2NC[C@@H](O)COC[C@H]2O1`?
DENV2 CPE rescue: 5.7; SIRT5 block: 4.1; ERp5 block: 1.3

Results for COc1ccc(NC(=S)N2Cc3ccccc3-n3nncc3C2)c(OC)c1 ?
DENV2 CPE rescue: 25.2*; SIRT5 block: -1.8; PDI inh: 13.0; ERp5 block: 5.6

How did O=C(Cc1cccnc1)N1CCCCN2[C@@H](CO)[C@@H](c3ccc(C#CC4CCCC4)cc3)[C@@H]2C1 do in these assays?
DENV2 CPE rescue: 32.4*; SIRT5 block: 12.3; ERp5 block: -3.3

How did COC(=O)[C@H]1[C@H](CO)[C@H]2Cn3c(ccc(-c4ccccc4F)c3=O)[C@@H]1N2CC1CCCC1 do in these assays?
DENV2 CPE rescue: 4.4; SIRT5 block: -2.1; ERp5 block: -3.4

What do the screens show for `N#CC(C#N)=NNc1ccc(-n2ccc(C(F)(F)F)n2)cc1`?
DENV2 CPE rescue: -9.7; PDI inh: 22.6; ERp5 block: 0.3; Rtt109 HAT inh: -9.0

Results for CC(C)CC#Cc1ccc([C@@H]2[C@H](CO)N3CCCCN(C(=O)Cc4ccccn4)C[C@@H]23)cc1 ?
DENV2 CPE rescue: 16.3; SIRT5 block: 0.1; ERp5 block: -0.2

How did Clc1ccc([C@H]2CC3CCC2N3)cn1 (stereo partly specified) do in these assays?
DENV2 CPE rescue: 48.8*!; ERp5 block: -4.0

What do the screens show for `CN1C2CCC1CC(OC(=O)c1ccc([N+](=O)[O-])cc1)C2` (stereo unspecified)?
DENV2 CPE rescue: 65.9*; PDI inh: -12.5; ERp5 block: -2.7; Rtt109 HAT inh: -7.1

Results for CCN1C(=O)C(=C/C=C/c2ccco2)C(=O)N(CC)C1=S ?
DENV2 CPE rescue: 6.0; SIRT5 block: 21.1*; PDI inh: 11.8; ERp5 block: 5.8; Rtt109 HAT inh: 27.7

What do the screens show for `CC1CC(OC(=O)c2ccccc2)CC(C)N1C` (stereo unspecified)?
PDI inh: -3.4; Rtt109 HAT inh: -6.8

How did N#Cc1cccc(-c2ccc([C@H]3[C@H](CO)N4CCCCN(C(=O)Cc5cccnc5)C[C@@H]34)cc2)c1 do in these assays?
DENV2 CPE rescue: 6.2; SIRT5 block: -6.8; ERp5 block: -0.2

What do the screens show for `CC=Cc1ccc2n(c1=O)C[C@H]1[C@H](CO)[C@@H](C(=O)OC)[C@@H]2N1CC1CC1` (mixture of isomers)?
DENV2 CPE rescue: -4.3; SIRT5 block: -6.3; ERp5 block: -7.7

What do the screens show for `COC(=O)[C@@H]1[C@@H](CO)[C@@H]2Cn3c(ccc(-c4cccc(F)c4)c3=O)[C@H]1N2C(=O)CC1CC1`?
DENV2 CPE rescue: -7.9; SIRT5 block: -23.0; ERp5 block: -1.0

What do the screens show for `O=C(c1ccc(CNS(=O)(=O)c2ccc(Br)cc2)cc1)N1CCC2(CC1)OCCO2`?
DENV2 CPE rescue: 37.1*; SIRT5 block: -1.1; PDI inh: -13.6; ERp5 block: 2.1; Rtt109 HAT inh: -0.2

How did O=C1C(=Cc2ccccc2)N2CCC1CC2 do in these assays?
DENV2 CPE rescue: 29.1*; SIRT5 block: 0.9; PDI inh: 1.1; ERp5 block: -2.7; Rtt109 HAT inh: -4.5

How did COC(=O)[C@H]1[C@H](CO)[C@H]2Cn3c(ccc(-c4ccccc4F)c3=O)[C@@H]1N2C(=O)C1CC1 do in these assays?
DENV2 CPE rescue: -3.5; SIRT5 block: -8.0; ERp5 block: -5.6

What do the screens show for `O=C1/C(=C/c2cccnc2)N2CCC1CC2`?
DENV2 CPE rescue: 5.0; SIRT5 block: 1.0; PDI inh: 2.6; ERp5 block: 4.2; Rtt109 HAT inh: 1.6

Results for O=C(Cc1cccnc1)N1CCCCN2[C@H](CO)[C@@H](c3ccc(C#CC4CCCC4)cc3)[C@H]2C1 ?
DENV2 CPE rescue: 39.6*; SIRT5 block: -0.7; ERp5 block: -2.8

How did O=C(Cc1ccccc1)N1CCCCN2[C@H](C1)[C@H](c1ccc(C#Cc3ccccc3)cc1)[C@@H]2CO do in these assays?
DENV2 CPE rescue: -15.3; SIRT5 block: -2.3; ERp5 block: -1.9

Results for CN1C2CCC1CC(OC(=O)c1cccc(O)c1)C2 (stereo unspecified) ?
DENV2 CPE rescue: 28.7*; SIRT5 block: -2.0; ERp5 block: 1.2; Rtt109 HAT inh: -4.3

What do the screens show for `O=C(c1ccc(CNS(=O)(=O)c2ccccc2)cc1)N1CCC2(CC1)OCCO2`?
PDI inh: 0.7; Rtt109 HAT inh: -3.4

What do the screens show for `N#Cc1cccc(-c2ccc([C@H]3[C@@H](CO)N4CCCCN(C(=O)Cc5cccnc5)C[C@H]34)cc2)c1`?
DENV2 CPE rescue: 38.0*; SIRT5 block: -2.0; ERp5 block: -1.2

What do the screens show for `CN(c1ccccc1)P(=O)(N1CC1)N1CC1`?
DENV2 CPE rescue: -7.5; SIRT5 block: 15.6*; PDI inh: 7.6; ERp5 block: -12.8; Rtt109 HAT inh: 11.6

Results for CN1CCN(C(=O)COc2ccc(N(C)S(=O)(=O)c3ccc(F)cc3)cc2)CC1 ?
DENV2 CPE rescue: -1.8; SIRT5 block: 23.4*; PDI inh: 23.4; ERp5 block: 1.9; Rtt109 HAT inh: -2.4

Results for O=P(Oc1ccccc1)(N1CCOCC1)N1CCOCC1 ?
DENV2 CPE rescue: -7.1; SIRT5 block: 6.4; PDI inh: -0.3; ERp5 block: 1.6

How did Cc1cc(C)n(-c2ccc(NN=C(C#N)C#N)cc2)n1 do in these assays?
DENV2 CPE rescue: 31.2*; SIRT5 block: 3.1; PDI inh: 10.9; ERp5 block: 1.7; Rtt109 HAT inh: 20.4

How did CCCN1[C@@H]2Cn3c(ccc(-c4ccccc4)c3=O)[C@H]1[C@@H](C(=O)OC)[C@@H]2CO do in these assays?
DENV2 CPE rescue: 6.7; SIRT5 block: -3.2; ERp5 block: 0.7

What do the screens show for `O=C(Cc1cccnc1)N1CCCCN2[C@@H](CO)[C@@H](c3ccc(C#CC4(O)CCCC4)cc3)[C@@H]2C1`?
DENV2 CPE rescue: 39.9*; SIRT5 block: -1.4; ERp5 block: -0.9

What do the screens show for `O=[N+]([O-])c1cccc(O)c1`?
DENV2 CPE rescue: 25.4*; ERp5 block: -3.2; Rtt109 HAT inh: -8.2

Results for CCC(c1ccc(C)cc1)N1C(=O)C2C3CCC(O3)C2C1=O (stereo unspecified) ?
DENV2 CPE rescue: 25.3*; SIRT5 block: -0.2; PDI inh: -0.9; ERp5 block: 5.9; Rtt109 HAT inh: 8.1

What do the screens show for `CCOC(=O)[C@@H]1[C@@H]2NC(=S)N[C@@]1(C)Oc1ccccc12`?
DENV2 CPE rescue: 1.4; SIRT5 block: -1.7; ERp5 block: 2.3

What do the screens show for `O=C1C2C3CCC(O3)C2C(=O)N1c1cccc(F)c1` (stereo unspecified)?
DENV2 CPE rescue: -0.3; SIRT5 block: -4.9; PDI inh: 11.2; ERp5 block: -1.0

Results for CCCN1[C@@H]2Cn3c(ccc(-c4cccc(C(=O)N(C)C)c4)c3=O)[C@H]1[C@@H](C(=O)OC)[C@@H]2CO ?
DENV2 CPE rescue: 2.4; SIRT5 block: -0.1; ERp5 block: 0.5

Bioassay records: PubChem, Broad Institute
